# Screens as filed in PubChem BioAssay.
# Htt clearance: clearance of mutant huntingtin inclusions, primary screen, imaging, HeLa Exon1htt(103Q)mCFP, confocal imaging | AID 853, 2007 | 47,000 compounds, 0.42% hits | inhibition, % at 1.5 µM | aggregate imaging; zero = plate's median compound well;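 active = inhibition of aggregate fluorescence above about 70%, also judged a hit by eye on the cell image, limit read from the data, passing the limit was not always enough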;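 note: cells exposed to compound for three days before fixation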
# D1 allo mod: D1 CRE-luciferase signal change, two-sided – cell-based, HEK293 D1, dopamine EC30, D1 allosteric modulator project, primary screen. AID 641, 2007. 58,000 compounds, 5.9% hits. D(1A) dopamine receptor (Homo sapiens), P21728. B-score at 10 µM. dopamine EC30 potentiation; actives deviate in either direction;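 active = luminescence count or its row- and column-corrected plate score outside the 99.7% band of the plate's sample wells, on either side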
# M1 agonist: M1 muscarinic receptor agonists, primary screen, CHO-M1 cells, Fluo-4 calcium, agonist mode; 64,000 compounds, 3% hits; B-score at 10 µM; Muscarinic acetylcholine receptor M1; Fluo-4 calcium fluorescence; stronger effect = higher value;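 active = fluorescence rise, raw or as B-score row- and column-corrected plate score, outside the 99.7% band of its plate's samples, either direction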
# M1 antagonist: antagonists of rat M1 muscarinic receptor; B-score at 10 µM; CHO-M1 cells, Fluo-4 calcium, ACh EC80 antagonist mode; stronger effect = lower value; 64,000 compounds, 3.4% hits;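 active = calcium fluorescence response, raw or row-and-column corrected B-score, differing from the plate sample mean either way at a set confidence level, mostly lower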
# Target sequence (P08482 whole entry, looked up): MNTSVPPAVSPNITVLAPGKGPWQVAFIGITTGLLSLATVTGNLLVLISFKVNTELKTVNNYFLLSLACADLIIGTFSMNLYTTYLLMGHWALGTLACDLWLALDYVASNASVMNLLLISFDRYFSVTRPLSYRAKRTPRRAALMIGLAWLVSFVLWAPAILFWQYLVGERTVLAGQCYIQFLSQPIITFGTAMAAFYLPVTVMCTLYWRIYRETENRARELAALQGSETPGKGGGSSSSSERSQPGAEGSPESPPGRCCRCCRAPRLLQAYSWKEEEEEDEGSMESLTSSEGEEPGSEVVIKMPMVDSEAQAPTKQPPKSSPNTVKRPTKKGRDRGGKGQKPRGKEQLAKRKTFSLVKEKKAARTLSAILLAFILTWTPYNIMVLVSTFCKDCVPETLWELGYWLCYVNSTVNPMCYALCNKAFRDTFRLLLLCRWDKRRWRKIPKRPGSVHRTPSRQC
# * marks the source's active call; other numbers are inactive results; / = no result shown. Most compounds without a hit are left out; they make up all but 9.1% or so of the library.
SMILES,Htt clearance,D1 allo mod,M1 agonist,M1 antagonist
CC(NC(=O)c1cccnc1)c1ccc2c(c1)OCO2 (configuration not stated),1,0.00055,0.32,0.65
Cn1c(SCC(=O)NCc2ccco2)nnc1-c1cccs1,-18,0.064,0.024,2.3*
COc1ccccc1N=c1oc2cc(O)ccc2cc1C(=O)NCC1CCCO1 (configuration not stated),/,-0.2,2.1,0.031
O=S(=O)(c1ccccc1)c1nc(-c2ccco2)oc1NCc1cccnc1,/,4.9*,-0.28,-0.49
Cc1ccc(Cn2nnc(C(=O)Nc3cc(C)ccc3C)c2N)cc1,-34,-0.17,0.064,1.8*
O=C(Nc1ccc(Br)cc1)c1ccc(N2C(=O)C3CC=C(Cl)CC3C2=O)cc1 (configuration not stated),-32,/,/,/
N#Cc1nc(COc2ccccc2)oc1NCCCn1ccnc1,47,0.1,-0.16,0.34*
c1ccc(-c2nc(N3CCCCCC3)c3ccccc3n2)nc1,-115,2.9,-1.6,-1.6
CCOC(=O)c1c(NC(=O)CSc2nnnn2C)sc(CC)c1C,/,1.3,0.56,0.79
CC1CCc2nc(NC(=O)c3ccco3)sc2C1 (configuration not stated),/,-7.5*,0.48,-0.016
Cc1nc(Nc2nc3ccccc3o2)nc2c1CCC2,32,-6.1*,1.5,-0.54
O=S1(=O)C=C(SCc2ccc(Cl)c(Cl)c2)Nc2ccccc21,-96,/,/,/
CCC(=O)Nc1ccc(NC(=O)c2ccccn2)cn1,/,-2.9,0.036,0.18
O=C(CSc1nc2ccccc2[nH]1)c1ccc2c(c1)OCO2,-43,-0.13,-1.5,-0.66
CCOC(=O)N1CCN(C(=O)Cc2ccc(Cl)cc2)CC1,/,-0.19,0.26,-0.51
O=C(Oc1ccc(Cl)cc1)N1CCCCC1,-31,0.082,0.57,-0.6
O=c1oc(-c2cccnc2)nc2ccccc12,-1,-4.5*,0.9,-0.13
CCOc1ccc(S(=O)(=O)n2cnc3cc(C)c(C)cc32)cc1,-7,0.5,-0.3,-1.3
O=C(CSc1ccc2nnc(-c3cccnc3)n2n1)N1CCc2ccccc21,/,-0.24,-2.9*,0.38
CCC(c1nnnn1Cc1ccccc1)N(Cc1ccco1)Cc1cc2cc(OC)ccc2[nH]c1=O (configuration not stated),/,/,0.5,-0.83
O=C(CSc1nnc(-c2ccco2)n1Cc1ccco1)Nc1ccccc1,29,/,/,/
COc1cc2[nH]c(=O)n(CCCC(=O)N3CC=C(c4ccccc4)CC3)c(=O)c2cc1OC,/,/,2.3,-1
CC1(C)Cc2c(C#N)c(NCC3CCCO3)nc(-c3ccco3)c2CO1 (configuration not stated),-34,/,0.15,-0.47
CN(C1=NC(=O)C(CC(=O)Nc2ccc(Br)cc2)S1)c1ccc(O)cc1 (configuration not stated),8,-3.8*,-0.12,1
CCCN1C(=O)c2cc(C(=O)NC3CCCCCC3)ccc2C1O (configuration not stated),3,-3.2*,-0.4,0.2
SMILES,Htt clearance,D1 allo mod,M1 agonist,M1 antagonist
Cc1ccc(SCc2cn3c(C)csc3n2)cc1,20,-4.6*,0.35,-0.12
O=C(NCc1ccc(F)cc1)c1cnn2ccccc12,75*,/,/,/
CCOC(=O)Cn1c(=N)n(Cc2ccccc2)c2ccccc21,/,-1.1,0.41,-0.35
COc1ccc(C(=O)Nc2nc3cc(OC)c(OC)cc3c(=O)[nH]2)cc1,/,-0.5,-0.13,10*
Cc1ccc(C2C(C#N)=C(N)Oc3n[nH]c(C)c32)cc1 (configuration not stated),-13,-0.16,0.98,-0.76
CC(=O)c1ccc(OCC(C)C)c(CN2CCCCC2)c1,-42,0.3,-0.55,-2
Nc1nonc1C(=O)NCCNCc1cc(Br)ccc1OCc1ccccc1F,27,-3.3*,2.8*,-0.99
Cc1ccc(S(=O)(=O)Nc2nc3ccccc3nc2NCc2ccco2)cc1,15,1.6,-0.31,0.18
CS(=O)(=O)N1CCN(c2nc3ccccc3s2)CC1,14,-0.7,0.35,-0.5
COc1ccc2c(c1)[n+](=O)c(C(C)=O)c(C)n2[O-],-3,/,/,/
COCCCNS(=O)(=O)c1ccc2c3c(cccc13)C(=O)S2,19,0.34,0.65,-0.38
O=C(COc1ccccc1)NC(Cc1c[nH]c2ccccc12)C(=O)O (configuration not stated),71*,0.26,0.35,0.06
COc1ccccc1N=c1scc(-c2ccc3c(c2)NC(=O)CO3)n1CC1CCCO1 (configuration not stated),/,-2.8*,2.8,-0.27
O=S(=O)(Nc1nc2ccccc2nc1NCc1ccco1)c1ccc(Cl)cc1,14,-3.5*,-0.37,-0.97
CCCn1c(SCC(=O)Nc2ccc3c(c2)OCCO3)nnc1-c1ccco1,/,-0.082,/,/
COc1ccc(OC)c(N2C(=O)CC(Cc3ccc(C)cc3)C2=O)c1 (configuration not stated),/,0.72,0.86,0.0057
COC(=O)C1CCN(C(=O)C(C)Oc2ccc(Cl)cc2Cl)CC1 (configuration not stated),/,0.71,-0.15,1.2*
O=C(Nc1cccc(NS(=O)(=O)c2ccc(S(=O)(=O)NC3CC3)cc2)c1)c1ccccn1,-30,-1.5,-0.3,-1.7
CCOc1cc(C)nc(NCc2ccccc2)n1,3,/,/,/
c1ccc(Nc2ncnc3c2oc2ccccc23)cc1,72*,0.2,0.43,-0.53
Cc1ccc(-n2c(N)c(C(=O)NCc3cccnc3)sc2=S)cc1,4,/,/,/
CCCn1c(SCC(=O)Nc2nccs2)nnc1-c1cccnc1,-99,0.77,0.01,-0.024
N#Cc1nc(-c2ccco2)oc1N1CCc2ccccc2C1,/,3.7,3.9*,0.73
COc1cccc(C2CC(C(F)(F)F)n3ncc(C(=O)O)c3N2)c1 (configuration not stated),/,-0.61,-0.25,-0.55
CC1(C)CC(=O)C(C(c2cccnc2)C2C(=O)CC(C)(C)CC2=O)C(=O)C1,45,-5.5*,-0.27,1.1
SMILES,Htt clearance,D1 allo mod,M1 agonist,M1 antagonist
CCOC(=O)c1ccc(N2C(=O)c3n[nH]c(C)c3C2c2ccc(OC)c(OC)c2)cc1 (configuration not stated),-6,-2.3*,-0.064,-0.25
COc1cc(-c2nnc(COc3ccc4ccccc4c3)o2)cc(OC)c1OC,-20,0.5,0.3,0.45
O=C(Nc1ccccc1)N(Cc1ccc2c(c1)OCO2)Cc1nc2ccccc2c(=O)[nH]1,1,0.51,0.53,-0.0029
O=C(c1ccc2c(c1)OCO2)N1CCCC1,44,/,/,/
CC(=O)Nc1cccc(NC(=O)c2c(-c3c(Cl)cccc3Cl)noc2C)c1,25,/,0.012,0.19
CC(=O)c1ccc(Oc2ncnc3sccc23)c(CN2CCOCC2)c1,/,-1.2,-2.8*,0.029
Cc1ccc2nc3sc(C(=O)N4CCOCC4)c(N)c3cc2c1,-62,-5.5*,-2.1,-0.67
CN(C)C=NCCn1c(N2CCOCC2)nc2c1c(=O)n(C)c(=O)n2C,/,-3.8*,0.7,-0.99
Cc1cc(N/C=C2\CCCCC2=O)no1,/,-0.49,0.00055,0.16
CCN(CC)C(=O)CSc1nnc(-c2ccccc2)n1N,-22,-0.18,1.2,2.4*
